Reference: PubChem BioAssay (Tox21)
Results filed as inconclusive are left out. Calls of active or inactive are those of the source. Calls follow the shape of the dose curve; as a rule, active = well fitted curve in the direction sought with a large enough effect in the repeat runs; inconclusive = weak or mixed curves; inactive = no such curve, though single readings can be large; an effect the other way counts as inactive or inconclusive.

What was measured:
[1] = qHTS RealTime-Glo MT Cell Viability Assay in HepG2 cells - 8 hour (AID 1224873); also: nearly all actives have a fitted effect of over 55% in size
Method in brief: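 Real-time viability: cells seeded at 600 per well together with NanoLuc and cell-permeant prosubstrate, compounds added after 5 h incubation. Luminescence tracked at 0, 8, 16, 24, 32 and 40 h of exposure.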

[2] = qHTS RealTime-Glo MT Cell Viability Assay in HEK293 cells - 40 hour (AID 1224874); conditions: RealTime-Glo luminescence; max response: hits give low values; also: nearly all actives have a fitted effect of over 50% in size
Method in brief: (§1)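 Tox21 screen in HEK293 using RealTime-Glo MT chemistry, with cells and reagent co-dispensed. Luminescence proportional to viable cell number was captured at intervals during 40 h compound exposure at 37 C.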

[3] = A CellTox Green Cytotoxicity Assay to monitor cytotoxicity in HepG2 cells - 16 hour (AID 1224876); also: nearly all actives have a fitted effect of over 45% in size
Method in brief: (§2)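 Nonlytic assay: viable cells exclude the dye, so fluorescence scales with cell death. HepG2 at 600 cells/well, compounds added after 5 h, signal read across 40 h.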

[4] = qHTS RealTime-Glo MT Cell Viability Assay in HepG2 cells - 32 hour (AID 1224877); also: nearly all actives have a fitted effect of over 55% in size
Method in brief: (§3)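 qHTS, HepG2, 600 cells/well, RealTime-Glo (NanoLuc + prosubstrate) added with cells; 5 h preincubation; DMSO compound addition; 37 C; luminescence at 0/8/16/24/32/40 h.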

[5] = A CellTox Green Cytotoxicity Assay to monitor cytotoxicity in HepG2 cells - 24 hour (AID 1224878); also: nearly all actives have a fitted effect of over 45% in size
Method in brief: as §2

[6] = A CellTox Green Cytotoxicity Assay to monitor cytotoxicity in HepG2 cells - 40 hour (AID 1224879); also: nearly all actives have a fitted effect of over 40% in size
Method in brief: as §2

[7] = A CellTox Green Cytotoxicity Assay to monitor cytotoxicity in HEK293 cells - 32 hour (AID 1224881); also: nearly all actives have a fitted effect of over 40% in size
Method in brief: (§4)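 Seeding of HEK293 cells together with cytotoxicity dye preceded a 5 h incubation at 37 C/5% CO2. Test compounds in DMSO were then added and fluorescence monitored across 40 h.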

[8] = A CellTox Green Cytotoxicity Assay to monitor cytotoxicity in HepG2 cells - 0 hour (AID 1224882); also: nearly all actives have a fitted effect of over 35% in size
Method in brief: as §2

[9] = A CellTox Green Cytotoxicity Assay to monitor cytotoxicity in HepG2 cells - 32 hour (AID 1224883); also: nearly all actives have a fitted effect of over 50% in size
Method in brief: as §2

[10] = A CellTox Green Cytotoxicity Assay to monitor cytotoxicity in HEK293 cells - 8 hour (AID 1224884); also: nearly all actives have a fitted effect of over 35% in size
Method in brief: as §4

[11] = qHTS RealTime-Glo MT Cell Viability Assay in HepG2 cells - 16 hour (AID 1224885); also: nearly all actives have a fitted effect of over 50% in size
Method in brief: as §3

[12] = qHTS RealTime-Glo MT Cell Viability Assay in HEK293 cells - 24 hour (AID 1224886); also: top concentration of the series differs between compounds; nearly all actives have a fitted effect of over 50% in size
Method in brief: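 Assay medium contained NanoLuc luciferase plus cell-permeant prosubstrate, added with HEK293 cells at 600 cells/well. After 5 h at 37 C/5% CO2 compounds were added; plates stayed at 37 C for 40 h with serial luminescence reads.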

[13] = qHTS RealTime-Glo MT Cell Viability Assay in HEK293 cells - 8 hour (AID 1224887)
Method in brief: as §1

[14] = A CellTox Green Cytotoxicity Assay to monitor cytotoxicity in HEK293 cells - 16 hour (AID 1224888); also: nearly all actives have a fitted effect of over 35% in size
Method in brief: as §4

[15] = qHTS RealTime-Glo MT Cell Viability Assay in HepG2 cells - 0 hour (AID 1224889); also: nearly all actives have a fitted effect of over 50% in size
Method in brief: as §3

[16] = A CellTox Green Cytotoxicity Assay to monitor cytotoxicity in HepG2 cells - 8 hour (AID 1224890); also: nearly all actives have a fitted effect of over 45% in size
Method in brief: as §2

[17] = qHTS assay to identify small molecule antagonists of the estrogen receptor alpha (ER-alpha) signaling pathway using the BG1 cell line in the presence of 0.1 nM 17-beta-estradiol - cell viability counter screen (AID 1259241); also: nearly all actives have a fitted effect of over 40% in size
Method in brief: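 The cell line endogenously expresses full-length ER-alpha and carries four EREs driving luciferase. Cells are cultured 5 days hormone-free, treated 22 hr with compounds and 0.1 nM estradiol, then viability is read by fluorescence.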

[18] = A CellTox Green Cytotoxicity Assay to monitor cytotoxicity in HEK293 cells - 24 hour (AID 1224875); also: series mostly up to about 77 µM; nearly all actives have a fitted effect of over 45% in size
Method in brief: as §4

[19] = qHTS RealTime-Glo MT Cell Viability Assay in HEK293 cells - 0 hour (AID 1224880)
Method in brief: as §1
% is scaled to controls: 0 for no effect and ±100 for the full control effect.

OCCN(CCO)c1cccc(Cl)c1
inactive: outcome [1] | max response [2] 0.212% | outcome [3] | outcome [4] | outcome [5] | Potency [6] | Potency [7] | outcome [8] | Potency [9] | Potency [10] | outcome [11] | Potency [12] | Potency [13] | outcome [14] | Potency [15] | outcome [16] | Potency [17]

O=C(O)Cc1ccc(Cl)cc1Cl
inactive: max response [2] -0.186% | outcome [18] | outcome [4] | Potency [19] | Potency [7] | Potency [10] | Potency [12] | Potency [13] | outcome [14] | Potency [17]

CC(=O)Nc1ccc(S(=O)(=O)Nc2ccc([N+](=O)[O-])cc2)cc1
inactive: outcome [1] | max response [2] -8.9% | outcome [18] | outcome [4] | outcome [5] | Potency [6] | Potency [19] | Potency [7] | outcome [8] | Potency [9] | outcome [11] | Potency [12] | Potency [13] | outcome [14] | Potency [15] | outcome [16]

Nc1nnc(-c2cccc(Cl)c2Cl)c(N)n1
inactive: outcome [3] | Potency [6] | Potency [7] | outcome [8] | Potency [9] | outcome [14] | outcome [16] | Potency [17]

O=C(O)Cc1cn(-c2ccccc2)nc1-c1ccc(Cl)cc1
inactive: outcome [1] | outcome [18] | outcome [4] | outcome [5] | Potency [6] | Potency [19] | Potency [7] | outcome [8] | Potency [9] | Potency [10] | outcome [11] | Potency [12] | Potency [13] | outcome [14] | Potency [15] | outcome [16] | Potency [17]

N[C@@H](CCC(=O)N[C@@H](CS)C(=O)NCC(=O)O)C(=O)O
inactive: viability change, negative = cytotoxic [1] -0.362% [at 15.8 µM] | max response [2] 3.69% | activity change, negative = cytotoxic [4] 2.09% [at 15.8 µM] | cytotoxicity [5] -12.9% [at 15.8 µM] | cytotoxicity increase [6] -8.24% [at 15.8 µM] | activity change, negative = cytotoxicity [19] 8.63% [at 15.8 µM] | cytotoxicity increase [7] 2.25% [at 15.8 µM] | cytotoxicity [8] -0.523% [at 15.8 µM] | cytotoxicity increase [9] -10.1% [at 15.8 µM] | cytotoxicity increase [10] 2.4% [at 15.8 µM] | activity change, negative = cytotoxicity [12] 7.83% [at 15.8 µM] | activity change, negative = cytotoxicity [13] 10.5% [at 15.8 µM] | activity change [14] 0.448% [at 15.8 µM] | activity change, negative = cytotoxicity [15] 1.78% [at 15.8 µM] | cytotoxicity increase [16] -6.34% [at 15.8 µM] | activity change, negative = cytotoxicity [17] -2.09% [at 19 µM]

CC(=O)Nc1cccc(C)c1
inactive: outcome [1] | outcome [18] | outcome [3] | outcome [4] | outcome [5] | Potency [6] | Potency [19] | Potency [7] | Potency [9] | Potency [10] | outcome [11] | outcome [14] | Potency [15] | outcome [16] | Potency [17]

COc1ccc2nc(SCc3ncc(C)c(OC)c3C)[nH]c2c1
inactive: outcome [1] | outcome [3] | outcome [4] | Potency [6] | Potency [19] | Potency [7] | outcome [8] | Potency [9] | Potency [10] | outcome [11] | outcome [14] | Potency [15] | outcome [16] | Potency [17]

O=C(OCc1ccccc1)C(=O)OCc1ccccc1
inactive: outcome [1] | outcome [3] | outcome [4] | outcome [5] | Potency [6] | Potency [19] | Potency [7] | outcome [8] | Potency [9] | Potency [10] | outcome [11] | Potency [12] | Potency [13] | outcome [14] | Potency [15] | outcome [16] | Potency [17]
